Screening data as filed in PubChem.
CSC inhib – cancer stem cell inhibition; cancer stem cell-like cells viability, luminescence; inhibition, % at 7.5 µM; 300,000 tested, 1.1% active; in the data active = inhibition above about 75%; tested in HMLE shEcad cells
Mdm2 MdmX PPI – inhibitors of human Mdm2/MdmX interaction | inhibition, % at 8 µM | AID 485346 | O15151+Q00987 | 330,000 tested, 3% active | SaOS-2 split-luciferase Mdm2/MdmX complementation, luminescence;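 active = inhibition of at least 50% at 8 µM in the primary screen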
Target sequence (O15151 whole entry, looked up): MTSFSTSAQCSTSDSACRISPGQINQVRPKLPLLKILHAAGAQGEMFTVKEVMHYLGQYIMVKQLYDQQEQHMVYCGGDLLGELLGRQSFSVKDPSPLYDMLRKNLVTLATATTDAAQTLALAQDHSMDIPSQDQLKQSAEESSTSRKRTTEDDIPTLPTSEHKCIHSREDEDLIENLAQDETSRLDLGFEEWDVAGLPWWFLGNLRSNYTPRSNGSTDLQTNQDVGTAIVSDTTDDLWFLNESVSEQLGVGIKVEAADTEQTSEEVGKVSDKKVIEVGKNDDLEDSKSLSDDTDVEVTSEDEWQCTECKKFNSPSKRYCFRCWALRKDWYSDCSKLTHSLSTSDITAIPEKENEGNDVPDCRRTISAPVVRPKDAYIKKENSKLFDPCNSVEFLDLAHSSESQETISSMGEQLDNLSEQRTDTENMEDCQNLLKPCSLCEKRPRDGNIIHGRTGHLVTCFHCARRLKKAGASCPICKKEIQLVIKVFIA
Target sequence (Q00987 whole entry, looked up): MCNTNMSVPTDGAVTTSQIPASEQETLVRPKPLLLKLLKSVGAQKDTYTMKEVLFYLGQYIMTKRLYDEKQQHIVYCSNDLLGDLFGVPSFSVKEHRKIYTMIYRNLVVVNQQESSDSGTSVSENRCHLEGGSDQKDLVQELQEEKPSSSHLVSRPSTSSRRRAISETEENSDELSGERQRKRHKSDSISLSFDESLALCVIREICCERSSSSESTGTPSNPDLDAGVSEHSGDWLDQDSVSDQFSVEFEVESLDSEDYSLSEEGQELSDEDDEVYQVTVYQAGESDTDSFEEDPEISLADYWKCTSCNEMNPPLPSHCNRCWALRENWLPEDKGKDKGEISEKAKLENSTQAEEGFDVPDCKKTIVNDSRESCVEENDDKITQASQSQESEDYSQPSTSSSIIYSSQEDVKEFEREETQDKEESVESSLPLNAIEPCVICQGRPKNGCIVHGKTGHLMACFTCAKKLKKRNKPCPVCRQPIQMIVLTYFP
Beta cell apopt – blocks beta cell apoptosis | INS-1E cytokine-induced death, ATP luminescence, 48 h; percent of positive-control rescue, neutral wells zero | protection from apoptosis, % (no concentration beside the values) | 300,000 tested, 0.8% active;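 active = Every replicate reaches about 75%, or at least half do and their mean reaches it too, limit read from the data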;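 note: 0% = cytokine-treated negative control wells and 100% = positive control rescue; higher means more ATP so stronger rescue from cytokine killing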
MPTP block – permeability transition pore inhibition. inhibition, % at 10 µM. AID 602449. isolated mouse mitochondria, Ca2+ swelling absorbance, 30 min. 360,000 tested, 1.4% active;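 active = inhibition of 50% or more, scaled per plate between neutral and stimulator controls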;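 note: 0% = DMSO wells given calcium and 100% = 1 mM EGTA wells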
Gli-Sufu antag – antagonists of Gli-Sufu signaling; AID 588413; inhibition, % at 5 µM; Sufu-KO-LIGHT fibroblasts, Gli luciferase reporter luminescence; 340,000 tested, 0.74% active;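 active = inhibition above about 55%, limit read from the data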;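 note: 0% = DMSO-treated cells and 100% = wells with medium but no cells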
GRIN3A LBD mod – modulators (binders) of human NR3A ligand-binding domain; NR3A LBD differential scanning fluorimetry, Tm shift; 0% = protein alone, 100% = glycine-bound protein; Tm shift relative to glycine control, % at 25 µM; 340,000 tested, 2.5% active;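 active = melting temperature shift of at least 10% of the positive control shift, at one fixed dose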
Active calls of the source: *; x = no result given. Hits are enriched below; roughly 6.6% of the tested compounds scored in any of these assays.

SMILES | CSC inhib | Mdm2 MdmX PPI | Beta cell apopt | MPTP block | Gli-Sufu antag | GRIN3A LBD mod
CSCc1cc(C(=O)NCCN2CCOCC2)c(N)s1 | x | x | x | 1 | x | x
Cc1ccc(S(=O)(=O)Oc2ccc(/C=C(/NC(=O)c3ccccc3)C(=O)O)cc2)cc1 | 7 | 2 | 7 | 3 | 11 | 11*
C=CC[C@H](CC(=O)N(CCO)Cc1ccccc1)C(=O)N[C@@H](COC(=O)[C@H](CC=C)CC(=O)OC(C)(C)C)Cc1c[nH]c2ccccc12 | 0 | 23 | -2 | 0 | 13 | -14
CCCc1nc(NC2CCCCC2)c(C#N)c2c1COC(C)(C)C2 | 106* | 17 | 3 | 2 | x | -4
O=C(N/N=C/c1cccc(O)c1)N/N=C/c1cccc(O)c1 | 0 | 14 | -2 | 0 | 6 | 10*
Cc1ccc(-c2nc3cccnc3s2)cc1NS(=O)(=O)c1ccc2c(c1)OCCO2 | 77* | 39 | 8 | 0 | -2 | -27
N#C/C(=C\c1cc2ccccc2nc1N1CCCCC1)C(N)=O | -6 | x | -2 | 1 | -1 | 0
Cc1[nH]nc(-c2ccc(OCc3cnn(-c4ccccc4)c3)cc2O)c1Oc1ccc(F)cc1 | 5 | 39 | 5 | 6 | 7 | 20*
O=C(Cc1c[nH]c2ccccc12)N/N=C/c1ccc(F)cc1 | -3 | -7 | -1 | 1 | -4 | -5
COc1ccc2nc(Nc3ccc4c(c3)OCO4)sc2c1 | -4 | 21 | 10 | 0 | -70 | 16*
O=C(N/N=C/c1cc([N+](=O)[O-])ccc1O)c1ccc2c(c1)OCCO2 | 11 | 39 | 105* | 3 | -2 | -14
Cc1ccc(O)c(O)c1 | 8 | 32 | -9 | x | x | x
COc1ccccc1CNS(=O)(=O)c1ccc(NC(C)=O)cc1 | 3 | 14 | 4 | -1 | 14 | 1
COc1ccc(O)c(-c2cc(-c3cccc(Br)c3)n[nH]2)c1 | -18 | -65 | 23 | 3 | 11 | 16*
O=C(Cc1csc(NC(=O)Nc2ccc(Cl)cc2)n1)NCc1ccccn1 | x | 6 | 4 | 18 | -43 | 2
Cc1ccc2oc(=O)cc(/C=C/c3ccccc3)c2c1 | -14 | 5 | 3 | 25 | -3 | 18*
Nc1c(NC=O)c(=O)n(Cc2ccccc2)c(=O)n1Cc1ccccc1 | -21 | 3 | x | 0 | -3 | 7
CC(=O)c1cccc(OCc2cc(C(=O)N(C)Cc3nccs3)no2)c1 | x | x | x | 2 | x | x
O=C(CNc1ccc(F)cc1Cl)Nc1cccc(S(=O)(=O)N2CCCCC2)c1 | x | 6 | 8 | 27 | 1 | 13*
Oc1cccc(/C=C/c2ccc3cccc(O)c3n2)c1 | 87* | -91 | 16 | -2 | 11 | 20*
CN(C(=O)COC(=O)C12CC3CC(CC(Cl)(C3)C1)C2)c1ccccc1 | -12 | 26 | 3 | 0 | 1 | 1
OC1(c2cccs2)CN(c2ccc(Cl)cc2)C2=[N+]1CCCC2 (stereo unspecified) | 22 | -4 | 1 | 1 | 12 | -2
COc1ccc(NC(=O)c2ccc3[nH]c(C)c(C)c3c2)cc1 | 10 | -10 | 3 | -1 | -35 | 29*
COC(=O)c1c(NC(=O)COC(=O)c2ccccc2O)sc2c1CCCCC2 | 8 | 30 | 2 | 2 | 0 | 4
Cn1c(N)c(C(=O)c2ccccc2)c(=O)n(C)c1=O | 1 | 20 | -1 | 1 | 5 | 7
SMILES | CSC inhib | Mdm2 MdmX PPI | Beta cell apopt | MPTP block | Gli-Sufu antag | GRIN3A LBD mod
O=C(N/N=C/c1cccc([N+](=O)[O-])c1)c1cccc2cc[nH]c12 | 2 | 20 | 1 | 0 | 3 | -29
Cc1ccc(Oc2ccc(C(=O)NC3CCSC3=O)cn2)cc1 (stereo unspecified) | -5 | 3 | -8 | -3 | -11 | 11*
CC(Sc1nnc(N)s1)C(=O)Nc1ccc2c(c1)OCO2 (stereo unspecified) | x | 17 | x | -2 | -9 | -1
Cc1ccc(NC2=CC(=O)C(=O)c3ccccc32)cc1 | -8 | -7 | 100* | 14 | 12 | 1
CC(C)C(=O)Nc1ccc(C(=O)NCc2cccnc2)cc1 | 44 | 0 | 107* | -1 | -19 | 1
COCCCNC(=O)COc1cc2c(c3oc(=O)c(C)c(C)c13)CCC(C)(C)O2 | 0 | 23 | 4 | 1 | -7 | 1
COc1ccc(OC)c(Nc2nc(N(C)c3ccccc3)nc(N)c2[N+](=O)[O-])c1 | 43 | 30 | 20 | 1 | 7 | 12*
Cc1cc(C)c(NC(=O)CN(C)C(=O)c2ccc(OCc3ccccc3)cc2)c(C)c1 | 10 | 1 | 3 | 0 | -33 | -1
CC1C(=O)C(C)C(c2cc(Br)ccc2O)NC1c1cc(Br)ccc1O (stereo unspecified) | x | x | x | 8 | -5 | 32*
CC(=O)c1sc(NC(=O)CCN2C(=O)c3ccccc3C2=O)nc1C | -1 | 36 | -3 | 3 | -10 | 17*
C=CCOc1ccc(C=NNc2ccc(S(=O)(=O)Nc3ccccc3C(=O)O)cc2[N+](=O)[O-])cc1OC | 12 | -2 | 4 | 12 | -1 | 9
N/C(=N\OC(=O)c1ccccc1Br)c1ccc([N+](=O)[O-])cc1 | -2 | 34 | 4 | 0 | -77 | 11*
COc1ccc(-n2ncc3c(NCC(C)C)ncnc32)cc1 | 1 | -77 | -6 | 0 | -88 | 17*
CCCc1cc(C(=O)N/N=C/c2ccc(C)o2)c2ccccc2n1 | x | 39 | 4 | 13 | -2 | -6
CN(Cc1cc(Cl)cc(Cl)c1)CC(C(=O)c1ccccc1)c1ccccc1 (stereo unspecified) | x | x | x | 1 | 11 | 4
Cc1c(C(=O)OCCOc2ccc(Br)cc2)sc(=S)n1C | 8 | 4 | -3 | 2 | 1 | -3
COC(=O)Nc1ccc(S(=O)(=O)N2CCC(C)CC2)cc1 | -4 | 15 | -1 | -2 | 3 | 13*
CC(=O)C1=C(C)NC(SCC(=O)c2ccc(Cl)c(Cl)c2)=C(C#N)C1c1ccco1 (stereo unspecified) | 157* | 8 | 100* | 6 | -1 | 0
COc1cccc(-c2csc(NC(=O)Nc3ccccc3)n2)c1 | x | 23 | x | 11 | -19 | 32*
CCOC(=O)C1(C)CCCCCN1C(=O)c1snnc1C (stereo unspecified) | x | x | x | 0 | x | x
[O-]/[N+](=N\Nc1ccc(Cl)cc1)c1ccccc1 | x | x | x | 2 | -90 | -4
O=C(CN1CCCCCC1=O)N1CCN(S(=O)(=O)c2cccs2)CC1 | -14 | 18 | -1 | 3 | -9 | -1
Cc1ccc(C(=O)NC(Cc2ccccc2C(F)(F)F)C(=O)O)cc1 (stereo unspecified) | x | 23 | x | 0 | 5 | 2
CCOc1ccc(/C=C/C(=O)Nc2cccc(C(C)=O)c2)cc1 | 7 | -36 | 16 | 5 | -56 | 29*
